# Hit rate of the full screen: of about 350,000 compounds, about 450 (0.13%) were called active. No rule for the calls is given here. A selection follows. Results with a measured potency or affinity are listed apart.
# Assay: inhibitors of VEEV TC-83 cytopathic effect, confirmation, Vero cells (AID 588727)
# Conditions: VEEV TC-83 cytopathic effect inhibition, at 20 µM
# [1] = stronger effect = higher value unless noted
# [2] = measured here: 10K pilot screen inhibition, stronger effect = higher value
smiles,measurement,setting,value
COc1cc2cc(C(=O)O)[nH]c2c(OC)c1OC,inhibition,[1],0.1% (inactive)
COc1ccc(OC)c2[nH]c(C(=O)N3CCC(C(=O)O)CC3)cc12,inhibition,[1],0.69% (inactive)
COC(=O)c1cc(S(=O)(=O)N2CCN(c3ccc([N+](=O)[O-])cc3)CC2)c[nH]1,inhibition,[1],3.14% (inactive)
O=S(=O)(/C=C/c1ccccc1)Oc1ccccc1,inhibition,[1],inactive
COc1ccccc1Nc1ncnc2c1c(C)c(C)n2CCO,inhibition,[1],0.65% (inactive)
Cc1c(C)n(CCCN(C)C)c2ncnc(Nc3ccccc3)c12,inhibition,[1],1.72% (inactive)
CCOc1ccc(NC(=O)CN(C)C(=O)CCC2CCCCC2)cc1OCC,inhibition,[1],2.6% (inactive)
NNc1nc(-c2ccccc2Cl)c2cc(Br)ccc2n1,inhibition,[1],1.08% (inactive)
O=C(CCC1CCCN(C(=O)CCN2CCCCC2=O)C1)NCc1ccccc1F (stereo unspecified),inhibition,[1],"0.405% [measured here: 10K pilot screen inhibition, stronger effect = higher value]"
same,outcome,[1],inactive
C=CCN1C(=O)c2ccc(C(=O)NCCc3ccc(OC)c(OC)c3)cc2C1=O,inhibition,[1],0.34% (inactive)
CC1CCCCC1NC(=O)COCc1cc(-c2cccs2)on1 (stereo unspecified),inhibition,[1],inactive
Cc1cc(C(=O)Cn2nnc3ccccc3c2=O)c(C)n1-c1c(C)n(C)n(-c2ccccc2)c1=O,inhibition,[1],inactive
COc1ccc(-n2c(C)cc(C(=O)Cn3nnc4ccccc4c3=O)c2C)cc1,inhibition,[1],1.42% (inactive)
CC1Sc2ccc(S(=O)(=O)CCC(=O)N3CCCC3)cc2NC1=O (stereo unspecified),inhibition,[1],2.36% (inactive)
O=C(CSc1nc(-c2ccccc2Cl)ns1)c1ccc(Cl)cc1,inhibition,[1],1.15% (inactive)
COC(=O)c1ccc(N/C(=N/S(=O)(=O)c2ccccc2)c2ccccc2)cc1,inhibition,[1],1.58% (inactive)
CCC(C)N=Cc1c(Nc2ccccc2)nc2c(C)cccn2c1=O (stereo unspecified),inhibition,[1],inactive
CCCC[C@H]1COCCS(=O)(=O)N1Cc1cccc([N+](=O)[O-])c1,inhibition,[1],inactive
O=C(NCc1cccnc1)/C(=C\c1ccc(-c2ccc(Cl)c(Cl)c2)o1)S(=O)(=O)c1ccccc1,inhibition,[1],0.29% (inactive)
O=C(NCc1cccnc1)/C(=C/c1ccc(-c2cccc(Cl)c2)o1)S(=O)(=O)c1ccccc1,inhibition,[1],9.73% (inactive)
O=C(Cc1ccc(Br)cc1)NC1CCCc2ccccc21 (stereo unspecified),inhibition,[1],3.28% (inactive)
O=C(CCNC(=O)c1ccccc1)NC1CCCc2ccccc21 (stereo unspecified),inhibition,[1],inactive
O=C(CCNC(=O)c1ccc([N+](=O)[O-])cc1)NC1CCCc2ccccc21 (stereo unspecified),inhibition,[1],9.16% (inactive)
O=C(NC1CCCc2ccccc21)c1ccc(Br)cc1 (stereo unspecified),inhibition,[1],0.82% (inactive)
CC(SCC(=O)Nc1ccccc1Br)c1nc2ccccc2c(=O)[nH]1 (stereo unspecified),inhibition,[1],inactive
CCCOc1ccc(C(=O)Nc2cc(S(=O)(=O)N3CCOCC3)ccc2N2CCOCC2)cc1,inhibition,[1],6.81% (inactive)
CC(=O)c1ccc(S(=O)(=O)N2CCN(C(=O)c3ccc(-n4nc(C)c(Cl)c4C)cc3)CC2)cc1,inhibition,[1],2.19% (inactive)
O=[N+]([O-])c1cccc(/C=C/c2ccccn2)c1,inhibition,[1],0.25% (inactive)
O=[N+]([O-])c1cccc(/C=C/c2ccncc2)c1,inhibition,[1],inactive
O=C(CCNS(=O)(=O)c1cccc(Cl)c1)OCC(=O)N1CCN(C(=O)c2ccco2)CC1,inhibition,[1],0.85% (inactive)
O=C(CC1SC(N2CCOCC2)=NC1=O)Nc1ccccc1Cl (stereo unspecified),inhibition,[1],2.68% (inactive)
C=CCN1C(c2ccc(Br)cc2)=CS/C1=C(\C#N)c1nnc(N2CCOCC2)n1-c1ccccc1,inhibition,[1],11.4% (inactive)
CC(=O)/C(C#N)=C1\NC(=O)C(Cc2cc(Cl)ccc2Cl)S1 (stereo unspecified),inhibition,[1],3.03% (inactive)
Cc1ccccc1CC1SC(N)=NC1=O (stereo unspecified),inhibition,[1],1.28% (inactive)
O=C1N/C(=N\c2ccccn2)SC1Cc1ccccc1Cl (stereo unspecified),inhibition,[1],4.16% (inactive)
Cc1ccccc1CC1SC(N=C(N)N)=NC1=O (stereo unspecified),inhibition,[1],1.59% (inactive)
O=c1c2ccccc2nc(-c2ccco2)n1-c1nc2ccccc2s1,inhibition,[1],1.81% (inactive)
FC(F)Oc1ccc(NC(=S)N2CCc3ccccc32)cc1,inhibition,[1],0.39% (inactive)
Cc1ccccc1C(=O)N1CCC(C(=O)Nc2sccc2C(N)=O)CC1,inhibition,[1],2.51% (inactive)
CN(Cc1ccc(O)cc1)C1CCCCC1,inhibition,[1],1.27% (inactive)
OCC1(CCOc2ccccc2)CCN(Cc2ccncc2)CC1,inhibition,[1],0.23% (inactive)
OCC1(CCOc2ccccc2)CCN(Cc2cn[nH]c2-c2ccc(F)cc2)CC1,inhibition,[1],2.7% (inactive)
C=CCOc1ccc(C=Nc2ccc(Cl)cc2)c(O)c1,inhibition,[1],0.47% (inactive)
Cc1c(C(=O)N(C)CCn2ccnc2C)oc2c(F)cccc12,inhibition,[1],1.03% (inactive)
CCN(CC)C(=O)c1sc(NC(=O)c2ccoc2C)c(C(=O)OC)c1C,inhibition,[1],1.79% (inactive)
CN1CCN(CCCNC(=O)c2ccc(/C=C3\Oc4ccccc4N(Cc4ccccc4F)C3=O)cc2)CC1,inhibition,[1],13.6% (inactive)
O=C(NCCN1CCOCC1)c1ccc(/C=C2\Sc3ccccc3N(Cc3ccccc3F)C2=O)cc1,inhibition,[1],10.8% (inactive)
COc1ccccc1N1CCN(C(=S)Nc2ccccc2)CC1,inhibition,[1],1.3% (inactive)
CC(C)Oc1ccc(Cl)cc1Nc1nc(NCCO)nc(N2CCCC2)n1,inhibition,stronger effect = higher value,4.93% (inactive)
same,inhibition,[2],4.53%
Cc1ccc(NC(=O)CN2C(=O)NC3(CCCc4ccccc43)C2=O)c([N+](=O)[O-])c1 (stereo unspecified),inhibition,[1],1.12% (inactive)
Cc1ccccc1NS(=O)(=O)c1nnc(NC(=O)c2ccccc2F)s1,inhibition,stronger effect = higher value,1.96% (inactive)
same,inhibition,[2],3.31%
CC1(C)CC(=O)C=C(/C=C/c2ccccc2)C1,inhibition,[1],0.62% (inactive)
C(=C\c1ccncc1)/c1ccccc1,inhibition,[1],0.98% (inactive)
Cc1ccnc(SCc2cc(=O)c(OC(=O)c3cc([N+](=O)[O-])ccc3Cl)co2)n1,inhibition,[1],0.24% (inactive)
CCOC(=O)c1sc(=S)sc1SCc1cccc(C(F)(F)F)c1,inhibition,[1],inactive
O=S1(=O)C=C(SCc2ccc(F)cc2)Nc2ccccc21,inhibition,[1],inactive
CCCc1c(C(=O)Nc2ccc(F)cc2F)cnn1-c1ccccc1,inhibition,[1],inactive
CCCc1c(NC(=O)Nc2ccc(F)cc2)cnn1-c1ccc(Cl)cc1,inhibition,[1],3.23% (inactive)
CCCc1c(C(=O)Nc2ccc(F)cc2)cnn1-c1ccccc1,inhibition,[1],7.43% (inactive)
CCCc1c(C(=O)NNc2cccc(Cl)c2)cnn1-c1ccccc1,inhibition,[1],2.24% (inactive)
CC(Sc1nc2ncc(Cl)cc2[nH]1)C(=O)c1c(N)n(C)c(=O)n(C)c1=O (stereo unspecified),inhibition,[1],10.7% (inactive)
Cn1ncc2c(=O)[nH]cnc21,inhibition,[1],0.51% (inactive)
CC(=O)Nc1ccc(S(=O)(=O)N(C)CC(=O)OCC(=O)N(CC(C)C)C2CCS(=O)(=O)C2)cc1 (stereo unspecified),inhibition,[1],6.9% (inactive)
COc1ccc(NC(=O)CN(C)C(=O)c2cn(-c3ccccc3)nc2-c2cccnc2)cc1,inhibition,[1],6.98% (inactive)
CSCCC(NS(=O)(=O)c1ccc(Cl)cc1)C(=O)OCC(=O)NC12CC3CC(CC(C3)C1)C2 (stereo unspecified),inhibition,[1],2.38% (inactive)
O=C1Nc2ccccc2C1(O)c1ccccc1O (stereo unspecified),inhibition,[1],0.23% (inactive)
COc1cc2c(O)c3c(c(-c4ccc5c(c4)OCO5)c2cc1OC)C(=O)OC3,inhibition,[1],8.81% (inactive)
COc1c(NC(C)=O)c2c(c([N+](=O)[O-])c1OC)C(=O)OC2,inhibition,[1],0.9% (inactive)
O=S(=O)(NCc1ccccc1Cl)c1ccc(-n2cnnn2)cc1,inhibition,[1],1.99% (inactive)
CCCOc1ccc(C(=O)NNC(=S)NC(=O)c2ccccc2)cc1,inhibition,[1],7.4% (inactive)
CCCCC(=O)NC(=S)NNC(=O)c1ccc(OC)cc1,inhibition,[1],11% (inactive)
C=CCNC(=S)NNC(=O)c1ccc(OCCC)cc1,inhibition,[1],1.27% (inactive)
CCC(=O)NC(=S)NNC(=O)c1ccc(OC)cc1,inhibition,[1],3.83% (inactive)
CCCn1c(N)c(C(=O)CSc2nnc(N)s2)c(=O)[nH]c1=O,inhibition,[1],8.01% (inactive)
CCC1(CC)NC(=O)N(CC(=O)Nc2ccc(C)cc2C)C1=O,inhibition,[1],1.89% (inactive)
Cc1cn([C@H]2C[C@H](O)[C@@H](CNC(=O)[C@@H]3CCCN3Cc3ccccc3)O2)c(=O)[nH]c1=O,inhibition,[1],1.26% (inactive)
COCC(=O)N1CCCC(C(=O)c2ccc(-c3ccccc3)c(F)c2)C1 (stereo unspecified),inhibition,[1],3.71% (inactive)
COc1cc(/C=C/C(=O)c2ccc(NS(=O)(=O)c3ccc(C)cc3)cc2)ccc1OC(F)F,inhibition,[1],42.9% (inactive)
COc1cc(OC)c(OC)cc1/C=C/C(=O)c1ccc(NS(=O)(=O)c2ccc(C)cc2)cc1,inhibition,[1],6.43% (inactive)
COCCNC(=O)CCCn1c(=O)c2cc(OC)c(OC)cc2n(CC(=O)Nc2ccccc2OC)c1=O,inhibition,[1],1.37% (inactive)
O=C(CCc1ccccc1)N1CCN(c2ccc(Cl)cc2)CC1,inhibition,[1],0.61% (inactive)
CCCCN(CC)CCNC(=O)c1ccc2c(Cl)c3c(nc2c1)CCC3,inhibition,[1],inactive
CCCN(CCC)CCCNC(=O)c1ccc2c(Cl)c3c(nc2c1)CCC3,inhibition,[1],inactive
COc1cc2cc(C(=O)N/N=C/c3ccc(F)cc3)[nH]c2cc1OC,inhibition,[1],2.5% (inactive)
CCN1CCN(c2cc(C)c3cc(NC(=S)N4CCN(c5ccc(F)cc5)CC4)ccc3n2)CC1,inhibition,[1],0.9% (inactive)
Cc1nn(Cc2cccc(C(=O)O)c2)c(C)c1[N+](=O)[O-],inhibition,[1],1.46% (inactive)
O=C(Nc1ccccc1SCC1CSc2nc3ccccc3c(=O)n21)c1ccccc1 (stereo unspecified),inhibition,[1],7.04% (inactive)
Nc1ccccc1SCC1CSc2nc3ccccc3c(=O)n21 (stereo unspecified),inhibition,[1],1.18% (inactive)
O=c1c2ccccc2nc2n1C(CSc1ccccc1)CS2 (stereo unspecified),inhibition,[1],1% (inactive)
O=C(Nc1ccccc1SCC1CSc2nc3ccccc3c(=O)n21)c1ccccc1Cl (stereo unspecified),inhibition,[1],13.7% (inactive)
CC(NC(=O)Cn1c(=O)[nH]c2ccsc2c1=O)C12CC3CC(CC(C3)C1)C2 (stereo unspecified),inhibition,[1],4.05% (inactive)
O=C(N/N=C/c1ccc(F)cc1)c1cc(-c2ccc3c(c2)OCO3)n[nH]1,inhibition,[1],3.22% (inactive)
CN(CC(=O)Nc1ccc(F)cc1)C(=O)COC(=O)/C=C/c1ccccc1[N+](=O)[O-],inhibition,[1],5.33% (inactive)

# From PubChem BioAssay AID588727 (Southern Research Specialized Biocontainment Screening …, 2011)
